According to PubChem BioAssay (NCATS):
Unmarked numbers belong to inactive results. Records with an inconclusive call do not appear. A call without a number means that no potency is given here. Calls of active or inactive are those of the source. The call rests on the fitted dose curve; in most records, active means well fitted curve in the direction sought with a large enough effect; inconclusive means small, poorly fitted or top-dose-only effect, or another doubt; inactive means no such curve, though single readings can be large; an effect the other way counts as inactive or inconclusive.

How the values were obtained:
[1] = Validation qHTS assay for inhibitors of Activation Induced Cytidine Deaminase (AID): UDG Counterscreen signal (AID 1347427)
Outline: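 Counterscreen read of UDG activity (2 U/mL, 4/3x) in the FRET deamination format with AID (1 uM, 4/3x), DJC20/DJC23 substrates (250 nM, 4x), 4 h at room temperature. NaOH stop, fluorescence at 560 ex/665 em.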

[2] = target: Single-stranded DNA cytosine deaminase (Homo sapiens) (UniProt Q9GZX7); assay: Validation qHTS assay for inhibitors of Activation Induced Cytidine Deaminase (AID): AID signal (AID 1347429)
Outline: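 AID and UDG were combined and compounds added at final up to 114 uM, then DJC20/DJC23 FRET substrate was added for 4 hr at room temperature. NaOH was then added for 30 min before fluorescence was read at 540/590 nm.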

[3] = target: Calcium and integrin-binding protein 1 (Homo sapiens) (UniProt Q99828); assay: Validation qHTS for Identification of Calcium Integrin Binding protein 1 (CIB1) Competitor (AID 1508618)
Outline: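 In this qHTS validation, the LOPAC set (up to 114 uM) was tested for blocking CIB1 binding to a fluorescein-tagged alphaIIb peptide, with FP detection at 480/540 nm.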

[4] = Counterscreen qHTS for small molecule stabilizers of the endoplasmic reticulum resident proteome: GLuc-NoTag assay (AID 1508627); further: potency means the concentration at half of the fitted maximal effect
Outline: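 SH-SY5Y cells stably expressing constitutively secreted GLuc (no SERCaMP tag) were pre-incubated 5 h, treated with compound for 19 h, then 100 nM thapsigargin for 4 h at 37C; medium GLuc read by coelenterazine luminescence.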

[5] = Confirmatory qHTS for small molecule stabilizers of the endoplasmic reticulum resident proteome: Secreted ER Calcium Modulated Protein (SERCaMP) assay (AID 1508628);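 further: SH-SY5Y cells given compound 16 h then thapsigargin 100 nM for 4 h; series mostly up to about 76 µM; nearly all actives have a fitted effect of over 40% in size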
Outline: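 We seeded SH-SY5Y-GLuc-SERCaMP cells, added compounds (three concentrations in the primary run, eleven up to 76.6 uM in confirmation), incubated 16 h, depleted ER calcium with thapsigargin, and read luciferase 4 h later.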

[6] = Cell Viability qHTS for small molecule stabilizers of the endoplasmic reticulum resident proteome (AID 1508629); conditions: cell viability counter-screen, 100 nM thapsigargin for final 4 h;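 further: compound exposure about 46 h in total before the viability read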; further: potency means the concentration at half of the fitted maximal effect;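 on max response: human SH-SY5Y neuroblastoma cells carrying the GLuc-SERCaMP reporter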

Single-stranded DNA cytosine deaminase (Homo sapiens), sequence (Q9GZX7 whole entry, looked up): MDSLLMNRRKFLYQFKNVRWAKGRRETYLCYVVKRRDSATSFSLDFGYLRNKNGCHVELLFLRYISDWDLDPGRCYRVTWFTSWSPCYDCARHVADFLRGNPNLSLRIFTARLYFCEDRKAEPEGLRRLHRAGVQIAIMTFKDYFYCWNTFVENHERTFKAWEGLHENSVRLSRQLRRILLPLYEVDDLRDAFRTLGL
Calcium and integrin-binding protein 1 (Homo sapiens), sequence (Q99828 whole entry, looked up): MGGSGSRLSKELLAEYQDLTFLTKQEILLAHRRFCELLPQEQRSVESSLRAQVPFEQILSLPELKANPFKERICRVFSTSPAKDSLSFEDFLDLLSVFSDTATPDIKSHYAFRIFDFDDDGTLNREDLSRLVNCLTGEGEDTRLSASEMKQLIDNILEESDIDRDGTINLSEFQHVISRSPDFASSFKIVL

C[C@H]1O[C@@H](n2cc(F)c(=O)[nH]c2=O)[C@H](O)[C@H]1O
outcome [1]: inactive
outcome [2]: inactive

C=CCc1cccc(C=NNC(=O)CN2CCN(Cc3ccccc3)CC2)c1O
outcome [1]: inactive
outcome [2]: inactive
outcome [3]: inactive

O[C@@H](COc1cccc2ncccc12)CN1CCN(C2c3ccccc3[C@@H]3[C@H](c4ccccc42)C3(F)F)CC1 (stereo partly specified)
Potency [4]: inactive

O=C(CCCN1CCN(c2ccc(F)cc2)CC1)NC1c2ccccc2CSc2ccccc21 (stereo unspecified)
Potency [4]: 39.8 µM (active)
Potency [5]: inactive
Potency [6]: 25.1 µM (active)

CC(C)=CCCC(C)=CCCC(C)=CCCC(C)=CCCC(C)=CCCC(C)=CCCC(C)=CCCC(C)=CCCC(C)=CCO
max response [6]: 2.98%

NS(=O)(=O)c1cc(Cl)c(Cl)c(S(N)(=O)=O)c1
max response [6]: 21%
